Counter-ions that a name gives are not always drawn.
Legend:
Settings in all cases: 20 µM
[1] = tested on: Salmonella enterica typhimurium; assay: growth AUC normalised to DMSO control (fraction of control); higher = less growth inhibition, active = hit call of the paper
In short: (§1)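 Three biological replicates were carried out, with OD578 read hourly for 24 h. Before inoculation at a starting OD578 of 0.01, pathogens were passaged anaerobically twice; plates were pre-reduced mGAM containing 20 μM compound and 1% DMSO, sealed with breathable membranes, and the Haemophilus parainfluenzae medium carried added hemin and NAD. Area under each growth curve was calculated by the trapezoidal rule up to the exponential-to-stationary transition and normalised to DMSO controls on the same plate.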

Shigella flexneri = assay: as above
In short: as §1

Vibrio cholerae = assay: as above
In short: as §1

[2] = tested on: Yersinia pseudotuberculosis; assay: as above
In short: as §1

P. vulgatus RND KO = assay: growth AUC normalised to DMSO control (median) (fraction of control); higher = less growth inhibition, active = hit call of the paper
In short: (§2)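 Anaerobic growth was tracked hourly at OD578 for 24 h in 96-well plates of mGAM seeded at OD578 0.01 with each approved-drug library compound at 20 μM and 1% DMSO. Strains had first been passaged twice overnight without oxygen. Three biological replicates were run. The reported median is the area under the curve, calculated by the trapezoidal rule on curves truncated at entry into stationary phase and normalised to vehicle wells on the same plate.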

P. vulgatus WT = assay: as above
In short: as §2

[3] = tested on: S. enterica typhimurium WT; assay: as above
In short: as §2

[4] = tested on: S. enterica typhimurium tolC KO; assay: as above
In short: as §2

Measured: growth AUC normalised to DMSO control
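For growth AUC normalised to DMSO control (median) in this document: active when median AUC fell below 0.1.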

Nc1nc(F)nc2c1ncn2[C@@H]1O[C@H](CO)[C@@H](O)[C@@H]1O [Fludarabine]
inactive: [1] 0.963 | Shigella flexneri 0.933 | Vibrio cholerae 0.997 | [2] 0.988 | P. vulgatus RND KO 0.994 | P. vulgatus WT 0.999 | [3] 0.994 | [4] 0.991

Nc1nc2c(ncn2COC(CO)CO)c(=O)[nH]1 [Ganciclovir]
inactive: [1] 0.988 | Shigella flexneri 0.996 | Vibrio cholerae 1 | [2] 0.99 | P. vulgatus RND KO 0.978 | P. vulgatus WT 0.971 | [3] 0.992 | [4] 0.993

S=c1[nH]cnc2nc[nH]c12 [Mercaptopurine]
inactive: [1] 0.997 | Shigella flexneri 1.01 | Vibrio cholerae 1 | [2] 0.987 | P. vulgatus RND KO 1.01 | P. vulgatus WT 1 | [3] 1 | [4] 0.998

CNCC(O)c1ccc(OC(=O)C(C)(C)C)c(OC(=O)C(C)(C)C)c1 (stereo not given) [Dipivefrin hydrochloride]
inactive: [1] 1.01 | Shigella flexneri 1.04 | Vibrio cholerae 1.05 | [2] 1.01 | P. vulgatus RND KO 1.02 | P. vulgatus WT 1.03 | [3] 1.02 | [4] 0.953

CC/C(=C(\c1ccccc1)c1ccc(OCCN(C)C)cc1)c1ccccc1 [Tamoxifen citrate]
inactive: [1] 1.01 | Shigella flexneri 1.01 | Vibrio cholerae 1 | [2] 0.981 | P. vulgatus RND KO 0.968 | P. vulgatus WT 0.978 | [3] 1 | [4] 1.01
